Out of some 370,000 compounds screened, about 1,100 (0.3%) were called active. About 1% were inconclusive and are not listed. Shown is part of a subset that was picked to be rich in actives. Values without a mark were called inactive. Calls follow the shape of the dose curve; as a rule, active = well fitted activation curve with a large enough effect; inconclusive = small, poorly fitted or top-dose-only effect; inactive = flat fitted curve, though single readings scatter.
biological target: Relaxin receptor 1 (Homo sapiens) (UniProt Q9HBX9); test: qHTS Assay for Agonists of the Relaxin Receptor RXFP1; settings: HEK293T-RXFP1 cAMP TR-FRET, 30 min; series mostly up to 57.5 µM; activation: at the top concentration; also: nearly all actives have a fitted effect of over 60% in size
Sequence (Q9HBX9 whole entry, looked up): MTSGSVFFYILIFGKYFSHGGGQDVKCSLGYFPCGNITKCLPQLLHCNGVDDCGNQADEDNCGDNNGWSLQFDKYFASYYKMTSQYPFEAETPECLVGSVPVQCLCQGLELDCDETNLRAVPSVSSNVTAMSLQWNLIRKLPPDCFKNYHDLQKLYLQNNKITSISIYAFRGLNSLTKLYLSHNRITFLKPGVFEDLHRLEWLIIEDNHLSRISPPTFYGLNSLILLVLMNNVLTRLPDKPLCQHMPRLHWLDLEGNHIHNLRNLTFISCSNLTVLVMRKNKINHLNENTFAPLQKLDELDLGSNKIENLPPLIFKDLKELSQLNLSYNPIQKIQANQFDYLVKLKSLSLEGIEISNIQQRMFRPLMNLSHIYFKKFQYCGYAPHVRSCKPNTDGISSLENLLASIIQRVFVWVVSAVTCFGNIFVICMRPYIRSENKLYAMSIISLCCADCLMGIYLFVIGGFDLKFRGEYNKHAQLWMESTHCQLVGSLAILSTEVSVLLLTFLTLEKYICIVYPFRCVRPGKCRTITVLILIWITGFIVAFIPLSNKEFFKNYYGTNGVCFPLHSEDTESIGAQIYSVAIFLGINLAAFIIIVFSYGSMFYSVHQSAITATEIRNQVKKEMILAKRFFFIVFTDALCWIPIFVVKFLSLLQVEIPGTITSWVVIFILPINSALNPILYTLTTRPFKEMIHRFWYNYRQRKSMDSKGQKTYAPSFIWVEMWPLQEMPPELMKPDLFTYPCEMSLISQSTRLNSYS
Description: NIH Chemical Genomics Center [NCGC] NIH Molecular Libraries Probe Production Centers Network [MLPCN] MLPCN Grant: R03 MH085705-01A1 Assay Submitter (PI): Alexander Agoulnik NCGC Assay Overview: The relaxin hormone is involved in the variety of biological functions in normal tissues and diseases. The role of relaxin is well-established in female reproduction and parturition, mammary gland and endometrial development, maintenance of myometrial quiescence during pregnancy. Relaxin signaling through its G protein-coupled receptor (GPCR) RXFP1 results in ECM remodeling through regulation of collagen deposition, cell invasiveness, proliferation and overall tissue homeostasis. […] Recombinant human relaxin (rhRlx) is currently being tested in clinical trials as a protective agent in congestive heart failure, in treating severe preeclampsia, and as an anti-fibrotic agent in systemic sclerosis. Upon relaxin binding RXFP1 activation leads to the activation of adenylate cyclase (AC) via Gs. cAMP will activate PKA, which phosphorylates many signaling proteins. Thus, detection of cAMP increase is an easy and reliable indication of relaxin receptor activation. To screen for agonists of the relaxin receptor, a HEK293T cell line stably transfected with RXFP1 was used. RXFP1 activation was assayed by changes in cAMP levels as detected with a time-resolved fluorescence energy transfer (TR-FRET) cAMP detection kit.
NCGC Assay Protocol Summary: This is a cell-based assay for cAMP second messenger response to screen for agonists of the RXFP1 receptor. The assay was conducted in the presence of a PDE4 inhibitor (Ro 20174). The cells were lysed and the cAMP levels were measured with a TR-FRET cAMP kit. Presence of cAMP in the cell lysate disrupts binding between the cryptate-labeled anti-cAMP and d2-labeled cAMP pair, leading to a decrease in the TR-FRET signal. Data were normalized to the controls for basal activity (buffer only) and 100% activity (29 nM porcine relaxin). The EC50 values were determined from concentration-response data modeled with the standard Hill equation 1536-well assay protocol for the HEK293 RXFP1 cAMP assay: (1) Add 3 ul HEK293 RXFP1 cell culture. 2000 cells/well in DMEM/F12, 10% FBS, 1x Pen/Strep (dispensed offline with MultiDrop Combi). (2) Incubate 16-24 hr at 37C, 5% CO2. (3) Add 1 ul 400uM Ro20174 in DPBS, 0.05% BSA, 0.005% Tween 20. (3) Add 23 nl compounds in DMSO solution. Final concentration was 0.5 - 58 uM. (4) Incubate 30 min at 37C, 5% CO2. (5) Add 1 ul cAMP-d2 in lysis buffer (HTRF cAMP HiRange kit, CisBio). (6) Add 1 ul anti-cAMP antibody-cryptate in lysis buffer (HTRF cAMP HiRange kit, CisBio). (7) Incubate 30 min at room temperature. (6) Detect the assay plate in a ViewLux plate reader (PerkinElmer) with Ex=320 nm, Em1=615 nm and Em2=665 nm. Keywords: relaxin, RXFP1, RXFP2, G-protein coupled receptor, cAMP, agonist, high throughput screening, MLSMR, MLSCN, NIH Roadmap, qHTS and NCGC
% is scaled to controls: 0 for no effect and ±100 for the full control effect; potency is read from the fitted curve at half-maximal effect.

Q: `CCc1ccc(CN(Cc2ccco2)C(=O)COc2ccc(Cl)c(C)c2)cc1` was tested. Which “activation” value did it give?
A: -2.55%

Q: With `CCOc1ccc(C(=O)/C=C/c2cn(CC(O)CN3CCCCCC3)c3ccccc23)cc1` (configuration not stated) as the compound, how does the “activation” value read?
A: -1.71%

Q: `COc1ccc(S(=O)(=O)NCc2cccn2Cc2cccc(C)c2)cc1Cl` was tested. Which “activation” value did it give?
A: 3.64%

Q: `CN(Cc1ccccc1)C(=O)c1cn(C)c2ccc(S(=O)(=O)N3CCCCC3)cc2c1=O` was tested. Which “activation” value did it give?
A: -0.519%

Q: For `COc1ccc(S(=O)(=O)N2CCOCC2)cc1NC(=O)CSc1ncnc2ccccc12`, which Potency is on record?
A: 15.8 µM (active)

Q: For `COc1ccc(N2CCN(C(=O)CSCc3nc(-c4ccccc4Cl)oc3C)CC2)cc1`, which “activation” value is on record?
A: 0.152%

Q: How did the “activation” value turn out when `Cc1ccccc1CNC(=O)Cn1c(C)c2cnn(-c3ccccc3)c(=O)c2c1C` was run?
A: 1.46%

Q: For `Cc1cnc(NC(=O)Cn2cnc3c2c(=O)n(C)c(=O)n3C)s1`, which “activation” value is on record?
A: 15.8%

Q: How did the “activation” value turn out when `CCOc1ccc2oc(=O)cc(CN3CCN(C(=O)c4ccc(F)cc4)CC3)c2c1` was run?
A: 1.02%

Q: `CCOC(=O)N1CCc2c(sc(NCc3cccc(F)c3)c2C(=O)Nc2ccccc2OCC)C1` was tested. Which “activation” value did it give?
A: 3.22%

Q: With `CCc1cc2c(cc3c(=O)n(CC(=O)NCc4cccc(Cl)c4)nc(CC)n32)s1` as the compound, how does the “activation” value read?
A: 12.2%

Q: How did the “activation” value turn out when `CCCSc1ncc(Cl)c(C(=O)Nc2sc3c(c2C(=O)NCCOC)CCCC3)n1` was run?
A: 0.71%

Q: `COc1cccc(C(=O)N(Cc2cccc(Cl)c2)Cc2ccco2)c1` was tested. Which “activation” value did it give?
A: 1.03%

Q: Which “activation” value does the source give for `CCCNC(=O)c1ccc2c(c1)ncn2-c1ccc(C)cc1C` here?
A: -0.066%

Q: Which “activation” value does the source give for `Cc1ccc(NC(=O)CSc2nnc3[nH]c(=O)cc(C)n23)cc1Cl` here?
A: 1.96%

Q: For `Cn1c(=O)c2c(ncn2CC(=O)N/N=C/c2cn[nH]c2-c2ccc(F)cc2)n(C)c1=O`, which Potency is on record?
A: 14.1 µM (active)

Q: `COC(=O)c1ccc(NC(=O)CCc2c(C)nc3c(c(C)nn3-c3ccc(C)cc3)c2C)cc1` was tested. Which “activation” value did it give?
A: -1.04%

Q: How did the “activation” value turn out when `O=C(CSc1nccn1Cc1ccc(F)cc1)NCc1ccccc1` was run?
A: 1.6%

Q: With `Cc1cccc(CSc2nc3ccncc3n2CC(=O)N(C)C2CCCCC2)c1` as the compound, how does the “activation” value read?
A: 26.3%

Q: With `CCOc1ccc(C(=O)Nc2ccc3nc4c(c(Nc5ccccc5OC)c3c2)CCCC4)cc1` as the compound, how does the “activation” value read?
A: -0.31%

Q: With `COc1ccc(S(=O)(=O)N2CCOCC2)cc1NC(=O)Cc1c(F)cccc1Cl` as the compound, how does the “activation” value read?
A: -0.855%

Q: Which “activation” value does the source give for `Brc1ccc2c(c1)NC(c1cccnc1)=NC(c1ccccc1)=N2` here?
A: 2.1%

Q: `Cc1ccc(CNC(=O)CCc2c(C)nn(-c3ccc(N4CCCC4)nn3)c2C)cc1` was tested. Which “activation” value did it give?
A: 1.44%

Q: How did the “activation” value turn out when `O=C(Cn1c(=O)n(-c2ccc(F)cc2)c(=O)c2sccc21)Nc1cccc(C(F)(F)F)c1` was run?
A: 0.102%

Q: `Cc1ccc2oc3c(c(=O)c2c1)C(c1ccc(O)cc1)N(Cc1ccc2c(c1)OCO2)C3=O` (configuration not stated) was tested. Which “activation” value did it give?
A: -0.0237%

Q: With `C=Cc1ccc(Cn2c(C(=O)O)c(CNC3CCCC3)c3ccc(C)cc32)cc1` as the compound, how does the “activation” value read?
A: 0.0544%

Q: For `Cc1ccc(NC(=O)NC(C)c2c(-n3cccc3)sc(C)c2C)c(C)c1` (configuration not stated), which “activation” value is on record?
A: -0.32%

Q: With `COC(=O)c1ccccc1NC(=O)c1ccc(COc2ccccc2Cl)o1` as the compound, how does the “activation” value read?
A: 2.52%

Q: `CCOc1ccc(CCNC(=O)CN(c2ccc(C)cc2)S(=O)(=O)N(C)C)cc1OCC` was tested. Which “activation” value did it give?
A: 2%

Q: How did the “activation” value turn out when `Cc1cccc(Nc2cc(C)nc(-n3nc(C)cc3C)n2)c1` was run?
A: 2.8%

Q: Which “activation” value does the source give for `Cc1ccc(Cl)cc1N(C)C(=O)C1CCCN(c2ncnc3onc(-c4ccc(F)cc4)c23)C1` (configuration not stated) here?
A: 0.553%

Q: With `CCc1cnc2c(c1SCC(=O)N1CCC(C)CC1)c(=O)n(C)c(=O)n2C` as the compound, how does the “activation” value read?
A: 12.8%

Q: With `CCOc1cccc(CC(=O)N2CCc3c([nH]c4ccccc34)C2c2ccc(OC)cc2)c1OCC` (configuration not stated) as the compound, how does the “activation” value read?
A: 4.11%

Q: With `Cc1cc(C)c(/C=C/c2onc(C)c2S(=O)(=O)N2CCC(C(=O)Nc3ccc(Cl)cc3C)CC2)c(C)c1` as the compound, how does the “activation” value read?
A: 0.56%

Q: How did the “activation” value turn out when `CC(C)(C)c1ccc(OCC(=O)N2CCC(c3nc4ccccc4s3)CC2)cc1` was run?
A: -0.849%

Q: How did the “activation” value turn out when `COc1ccc(S(=O)(=O)N2CCOCC2)cc1NC(=O)CSc1cc(C)ccc1C` was run?
A: -2%

Q: `Cc1ccc(-c2cnc(NCc3ccc(C(C)C)cc3)n2C)cc1` was tested. Which “activation” value did it give?
A: 2.92%

Q: How did the “activation” value turn out when `O=C(c1cccc(Br)c1)N1CCN(Cc2cc(=O)n3nc(-c4ccccc4)sc3n2)CC1` was run?
A: 0.565%

Q: For `Cc1cc(C)cc(NC(=O)Cn2nc(N3CCN(c4ccccc4)CC3)ccc2=O)c1`, which “activation” value is on record?
A: 0.0868%

Q: `O=C(NC1CC(=O)N(c2ccc(F)cc2)C1)c1ccc(S(=O)(=O)N2CCCC2)cc1` (configuration not stated) was tested. Which “activation” value did it give?
A: 1.57%

Q: How did the “activation” value turn out when `CCOc1ccccc1CNC(=O)Nc1cn(CC(C)C)c(=O)c2ccccc12` was run?
A: -0.657%

Q: How did the “activation” value turn out when `CCOC(=O)c1c(NC(=O)COc2cc(C)ccc2C(C)C)sc(C)c1C` was run?
A: 2.49%

Q: Which “activation” value does the source give for `Cc1cc(C)c(NC(=O)CN2C(=O)c3cccnc3Oc3ccc(Cl)cc32)c(C)c1` here?
A: -0.402%

Q: With `COc1ccc(/C=C/c2nc(C#N)c(NCc3ccc(F)cc3)o2)cc1OC` as the compound, how does the “activation” value read?
A: 7.14%

Q: How did the “activation” value turn out when `Cc1ccc2oc(=O)c3cnn(CC(=O)NCc4ccccc4Cl)c3c2c1` was run?
A: 11.8%

Q: `COc1cccc(-c2nnc3n(CCc4ccccc4)c(=O)c4ccccc4n23)c1O` was tested. Which “activation” value did it give?
A: -6.16%

Q: How did the “activation” value turn out when `COc1ccc2oc(-c3ccc(C)c(NC(=O)c4sc5ccccc5c4Cl)c3)nc2c1` was run?
A: 2.29%

Q: For `COc1ccc(-c2nc(SCC(=O)N3CCCCC3C)n[nH]2)cc1` (configuration not stated), which “activation” value is on record?
A: 4.16%

Q: How did the “activation” value turn out when `Cc1ccc(-n2ncc3c(N4CCC(C(N)=O)CC4)ncnc32)cc1` was run?
A: 16.5%

Q: For `CCCCOc1ccc(CN2C(=O)C(=O)c3cc(Br)cc(C)c32)cc1OC`, which “activation” value is on record?
A: 0.139%

Q: Which “activation” value does the source give for `COc1cccc(OCCn2c(-c3ccc(Br)cc3)nc3ccccc3c2=O)c1` here?
A: -2.88%

Q: `COc1cc(Cl)c(NC(=O)C(NS(=O)(=O)c2cccs2)C(C)C)c(OC)c1` (configuration not stated) was tested. Which “activation” value did it give?
A: -2.63%

Q: Which “activation” value does the source give for `O=C(CCS(=O)(=O)c1ccc2c(c1)NC(=O)CO2)Nc1cccc(C(F)(F)F)c1` here?
A: -0.361%

Q: Which “activation” value does the source give for `O=C(NCCCc1ccccc1)c1ccc2c(c1)sc1nc(-c3ccc(F)cc3)cn12` here?
A: -1.38%

Q: For `O=C(COc1ccccc1Cl)Nc1ccc2nc(SCC(=O)N3CCCC3)sc2c1`, which “activation” value is on record?
A: -0.6%

Q: `CCOc1ccccc1C(=O)NCC(c1ccc(N(C)C)cc1)N1CCCC1` (configuration not stated) was tested. Which “activation” value did it give?
A: -0.212%

Q: Which “activation” value does the source give for `O=C(Nc1ccc(Br)cc1)c1cc2nc(-c3ccccc3)cc(-c3ccccc3)n2n1` here?
A: 3.76%

Q: Which “activation” value does the source give for `COc1ccc(Cn2ccnc2SCC(=O)NCc2ccco2)cc1` here?
A: 2.97%

Q: Which “activation” value does the source give for `COc1ccc(C)cc1N(C)C(=O)c1c(C)oc2ncnc(N3CCOCC3)c12` here?
A: -3.68%

Q: `Cc1ccc(-n2cnc3cc(C(=O)NCCC4=CCCCC4)ccc32)cc1Cl` was tested. Which “activation” value did it give?
A: -0.218%

Q: With `CCCNc1ncnc2c1c(-c1ccccc1)cn2-c1ccc(OCC)cc1` as the compound, how does the “activation” value read?
A: 4.06%

Q: For `CN(CC(=O)Nc1ccc(F)c(F)c1F)C(=O)Cn1cnc2c1c(=O)n(C)c(=O)n2C`, which “activation” value is on record?
A: 9.55%
